Screening data: PubChem, several laboratories
This is a sample that favours compounds with a hit; in the whole collection about 1.3% have one here.
GALR2 antag: antagonists of human galanin receptor 2 (GALR2) | O43603 | GALR2-expressing cells, antagonist mode | inhibition, % at 4 µM | 140,000 compounds, 0.39% hits | AID 828;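 also: cells stimulated with galanin 1-16 at roughly its EC80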
Target sequence (O43603 whole entry, looked up): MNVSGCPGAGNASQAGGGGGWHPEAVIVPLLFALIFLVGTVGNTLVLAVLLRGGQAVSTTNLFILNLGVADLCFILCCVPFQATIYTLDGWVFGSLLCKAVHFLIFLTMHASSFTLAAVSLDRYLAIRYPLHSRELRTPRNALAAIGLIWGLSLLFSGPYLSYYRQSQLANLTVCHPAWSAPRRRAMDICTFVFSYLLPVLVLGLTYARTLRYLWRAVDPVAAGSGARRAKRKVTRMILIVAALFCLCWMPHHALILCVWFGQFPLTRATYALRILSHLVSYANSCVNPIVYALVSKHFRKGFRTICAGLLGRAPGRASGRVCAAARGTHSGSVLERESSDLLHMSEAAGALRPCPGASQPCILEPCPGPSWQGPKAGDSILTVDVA
Candida biofilm: kills Candida albicans biofilms; AID 834; 85,000 compounds, 0.14% hits; inhibition, % at 6 µM; C. albicans biofilm + clotrimazole, Alamar Blue;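 active = inhibition above 20%; inactive = inhibition below 20%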;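 also: preformed 24 hr biofilms exposed to compound for 48 hr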
Phagocytosis inh: blocks phagocytosis by macrophages; J774A.1 macrophage IgG-bead phagocytosis, imaging; inhibition, % at 5 µM; 110,000 compounds, 0.07% hits;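 active = inhibition above the mean of the plate negative controls plus 5 SD, cut at about 13% in these data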;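 also: phagocytic index as fraction of beads internalized from green versus red external bead signal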
S1P2 antag: blocks the human S1P2 receptor. AID 736. inhibition, % at 5 µM. O95136. cell-based S1P2 antagonist assay, inhibition at 5 uM. 97,000 compounds, 0.21% hits; in the data active = inhibition above about 45%;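 also: CRE beta-lactamase reporter cells expressing human S1P2 stimulated with S1P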
GALR2 agonist: GALR2 (human) receptor agonism; O43603; GALR2-expressing cells, agonist activation read-out; activation, % (concentration not given with the values); 140,000 compounds, 0.48% hits; AID 803; in the data active = activation above about 5%, passing the limit was not always enough
S1P2 agonist: agonists of human S1P2 receptor. O95136. S1P2-expressing cell line, agonist reporter read-out. 97,000 compounds, 0.46% hits. activation, % at 4.5 µM; in the data active = activation above about 16%
GALR2 blk conf: GALR2 (human) antagonism confirmed; shares compounds with GALR2 antag; GALR2-expressing cells, antagonist mode, inhibition; inhibition, % at 4 µM; 480 compounds, 60% hits;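 also: cells stimulated with galanin at about its EC80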
BLA inhib ctr: inhibits beta-lactamase reporter in GALR2 antagonist counterscreen; shares compounds with GALR2 antag; CHO NFAT-BLA reporter, beta-lactamase FRET, thapsigargin-stimulated; inhibition, % at 4.2 µM; 480 compounds, 36% hits;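 active = inhibition above the mean inhibition across tested compounds plus 3 SD, cut at about 27% in these data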
Numbers stand for hits; . = inactive; / = no result given. Rule as the data show it, unless noted: active = inhibition above about 27%; inactive = the rest.

SMILES	GALR2 antag	Candida biofilm	Phagocytosis inh	S1P2 antag	GALR2 agonist	S1P2 agonist	GALR2 blk conf	BLA inhib ctr
C/C(=N\Nc1ccc([N+](=O)[O-])cc1)c1cccc(N)c1	30	/	/	.	.	.	31	.
Cc1ccc(S(=O)(=O)C(C#N)c2nc3ccccc3nc2N2CC(C)OC(C)C2)cc1C (stereo not drawn)	.	.	.	.	.	.	/	/
O=[N+]([O-])c1ccc(N/N=C/c2c[nH]c3ccccc23)cc1	36	/	/	.	.	.	.	30
Cc1cccc(C)c1N1C(=O)C2ON(c3ccccc3)C(c3ccncc3)C2C1=O (stereo not drawn)	.	.	.	.	.	.	/	/
Cc1cccc(CSc2cccc3cccnc23)c1	29	/	/	.	.	.	.	.
Cn1c(=O)c2c(nc(SCC(=O)Nc3ccccc3)n2C)n(C)c1=O	28	.	.	/	.	/	.	.
Cc1ccc(NC(=O)c2ccnc(C(C)(C)C)c2)cc1	.	.	/	.	.	.	/	/
Cc1ccc(N(NC(=O)C(O)(c2ccccc2)c2ccccc2)C(=O)CCl)cc1	48	/	.	/	.	/	37	56
COc1cc(NC(=O)Cc2nn(C)c(=O)c3ccccc23)cc(OC)c1	.	.	.	.	.	.	/	/
Cc1ccc(-n2c(-c3ccc(Br)cc3)c[n+]3c2CCc2ccc4cccnc4c2-3)cc1	59	.	/	88	.	.	31	61
CCc1ccc2[nH]c(=O)c(CN(CCN(C)C)C(=O)Nc3ccccc3)cc2c1	27	.	.	.	.	.	.	.
Cc1nnc(SCC(=O)Nc2cccc(S(=O)(=O)N(C)c3ccccc3)c2)s1	32	/	.	/	.	/	35	.
O=[N+]([O-])c1ccccc1N/N=C/c1c[nH]c2ccccc12	.	/	/	.	.	.	/	/
CCOC(=O)c1ccc(NC2c3ccccc3C(=O)N2c2ccc(C)cn2)cc1 (stereo not drawn)	.	.	.	.	.	.	/	/
COc1ccc2[nH]c(=O)c(CN(CCCN(C)C)C(=O)Nc3ccccc3)cc2c1	.	.	.	.	.	.	/	/
COC(=O)c1ccc(OC)c(-c2c(OC)cc(OC)cc2OC)c1	.	/	.	/	.	/	/	/
CC(NC(=O)Cn1nnc(-c2ccncc2)n1)c1ccccc1 (stereo not drawn)	.	.	/	.	.	.	/	/
CCOC(=O)Cc1csc(NC(=O)C2C3C=CC(C3)C2C(=O)O)n1 (stereo not drawn)	.	.	.	.	.	.	/	/
Cc1c(C(=O)Nc2cccc(Cl)c2)c2ccccn2c1CCc1ccncc1	33	/	.	/	.	/	.	.
COc1ccc(O)c(/C=N/NC(=S)Nc2cccc(S(=O)(=O)N(C)C)c2)c1	35	/	.	/	.	/	.	.
COC(=O)c1sccc1NC(=O)CN(C)NS(=O)(=O)c1ccc(Cl)cc1	.	/	/	.	.	.	/	/
CC(=O)c1c(C)[nH]c(C(=O)OCC(=O)Nc2ccc(C)cc2[N+](=O)[O-])c1C	40	/	/	/	.	/	49	.
CC1=NNC(=O)/C1=C\c1cn(-c2ccccc2)nc1-c1cccs1	31	/	.	/	.	/	.	.
O=C1Nc2ccccc2/C1=C/C(=O)c1cccs1	27	.	/	.	.	.	30	.
COc1cc(N2CCCC2)c(OC)cc1/C=C(/C#N)c1ccc(F)cc1	.	.	/	.	.	.	/	/
SMILES	GALR2 antag	Candida biofilm	Phagocytosis inh	S1P2 antag	GALR2 agonist	S1P2 agonist	GALR2 blk conf	BLA inhib ctr
COc1ccccc1NC(=O)Cc1nn(C)c(=O)c2ccccc12	35	/	.	.	.	.	40	.
CCn1c(SCC(=O)Nc2ccccc2)nc2c1c(=O)n(C)c(=O)n2C	.	.	/	.	.	.	/	/
NC(=O)C1CCN(C2=C(Cl)C(=O)c3ccccc3C2=O)CC1	34	/	/	.	.	.	50	37
CCOc1ccc(C(=O)C(CCC(CN(C)C)C(=O)c2ccc(OCC)cc2)CN(C)C)cc1 (stereo not drawn)	39	/	/	/	.	/	28	30
O=C(COC(=O)c1cc(-c2cccc3ccccc23)nc2ccccc12)NC1CCS(=O)(=O)C1 (stereo not drawn)	.	/	.	/	.	/	/	/
CC(C)(C)NC(=O)NC(=O)COc1ccccn1	.	.	.	.	.	.	/	/
COc1ccc(CCNc2ncnc3c2oc2ccccc23)cc1OC	27	.	/	67	.	.	38	.
COc1ccc(S(=O)(=O)Nc2ccccc2-c2nnn(CC(=O)Nc3ccccc3OC)n2)cc1	28	/	.	/	.	/	.	.
Cc1noc(C)c1COc1ccc(C(=O)OCC(=O)NCc2ccccc2Cl)cc1	.	/	.	/	.	/	/	/
O=C(NNS(=O)(=O)c1ccccc1)C1CCN(S(=O)(=O)c2ccc(Cl)cc2)CC1	.	/	/	.	.	.	/	/
Cc1ccc(Cl)c(NC(=O)COC(=O)c2ccccc2C(=O)c2ccc(Cl)c([N+](=O)[O-])c2)c1Cl	69	/	.	/	.	/	80	71
CC1(C)CC(=O)/C(=C\c2cccc([N+](=O)[O-])c2)C(C)(C)N1	27	/	.	/	.	/	34	.
Nn1c(SCC(=O)N2CCOCC2)nnc1-c1ccccc1Cl	.	.	/	.	.	.	/	/
COc1ccc(C(=O)NN(C)c2nc(-c3ccccc3)nnc2C(F)(F)F)cc1	.	/	.	.	.	.	/	/
Cn1nc(CC(=O)Nc2ccc3c(c2)OCCO3)c2ccccc2c1=O	36	/	.	/	.	/	42	.
C1=C(CCNc2ncnc3c2[nH]c2ccccc23)CCCC1	48	/	.	/	.	/	61	.
NC(=O)C1CCN(C(=O)Nc2ccccc2)CC1	.	/	/	.	.	.	/	/
Cc1nc2ccc(S(=O)(=O)NCC(=O)NCCN3CCCCCC3)cc2s1	.	.	.	.	.	.	/	/
Cc1cc(C(F)(F)F)nn1Cc1n[nH]c(=S)n1-c1ccc(F)cc1	63	/	.	/	.	/	.	.
COc1cccc(C(=O)N(Cc2ccccc2)Cc2cc3cc4c(cc3[nH]c2=O)OCCO4)c1	.	.	/	.	.	.	/	/
N#CC1=C(N)C(C#N)(C#N)C2(C(=O)Nc3ccccc32)C2CCCC=C12 (stereo not drawn)	.	.	.	/	.	/	/	/
Cc1ccc2[nH]c3c(N4CCc5ccccc5C4)ncnc3c2c1	54	.	/	83	.	.	52	.
CC1(C)CC(=O)C=C(NC2=CC3OC(c4ccccc4)OCC3OC2=O)C1 (stereo not drawn)	69	/	.	/	.	/	76	65
Cc1cccc(S(=O)(=O)C(C#N)c2nc3ccccc3nc2N2CC(C)OC(C)C2)c1 (stereo not drawn)	28	.	.	.	.	.	.	.
COc1cccc(-n2nnc3c(=O)n(CC(=O)NCC4CCCO4)cnc32)c1 (stereo not drawn)	.	.	.	.	.	.	/	/
SMILES	GALR2 antag	Candida biofilm	Phagocytosis inh	S1P2 antag	GALR2 agonist	S1P2 agonist	GALR2 blk conf	BLA inhib ctr
c1ccc2c(c1)OCC(CNc1ncnc3sccc13)O2 (stereo not drawn)	42	/	.	/	.	/	54	.
O=[N+]([O-])c1cc(C=Nc2ccc3ccccc3c2)ccc1Br	33	/	.	/	.	/	.	.
COc1cc(N2CCCC2)c(OC)cc1/C=C(/C#N)c1ccc(Br)cc1	63	.	/	.	.	.	.	.
CC(Cc1ccccc1)C(=O)NCc1ccncc1 (stereo not drawn)	.	/	/	/	.	/	/	/
Cc1cc(Nc2ccccc2)nc(NCc2ccccc2)n1	42	/	.	/	.	/	50	31
CC(C)OCCCNc1ncnc2c1[nH]c1ccccc12	39	.	.	.	.	.	37	.
